The source of these data is PubChem BioAssay AID463173 (ICCB-Longwood Screening Facility, Harvard Medical School, 2010).

The campaign covered roughly 52,000 compounds. About 4,300 (8.3%) were called active. For the sample, actives were picked, then their nearest neighbours and some compounds at random. Values without a mark were called inactive. No stated cut-off is given here; in the data, active means survival mostly below about 52% (no sharp cut-off); inactive means mostly above about 56%.

This assay has as its system DeltatarO mutant. In words: growth inhibition of S. aureus wild type versus tarO mutant, primary screen, teichoic acid synthesis inhibitors, RN4220, OD600 (AID 463173). As to conditions: OD600, 18 h, active compounds read low, screened at 18.75 µg/mL (by protocol).
Regarding `CN1C(=O)c2ccccc2Sc2ccc(NC(=O)NCc3ccc(Cl)cc3)cc21`, the survival is 96%. For `Cc1cccc(N2CCN(C(=O)C3CCN(S(=O)(=O)c4c(C)noc4C)CC3)CC2C)c1` (stereo not given) the value was 100%; for `O=C(O)c1ccccc1C(=O)Nc1ccc(Br)c2cccnc12`, 49%.

Regarding `COC(=O)C1CC(=O)N(c2ccccc2)C1` (stereo not given), the survival is 72%. For `Cc1cccc(CCn2c(=O)c3ccccc3n(CC(=O)Nc3ccccc3F)c2=O)c1` the value was 76%; for `Cc1cccc(N2CCN(S(=O)(=O)c3ccc4c(c3)CCCN4C(=O)C3CCC3)CC2C)c1` (stereo not given), 77%; for `CC(C)c1ccc(NC(=O)N2c3ccccc3Sc3ccccc32)cc1`, 6% (active). Turning to `Cc1ccc2nc(Cl)c3cc(C(=O)N4CCCCC4)sc3c2c1`, the survival is -8% (active). For `COc1ccc(Cl)cc1NC(=O)CSc1nnc(C)n2c1cc1occc12` the value was 50%; for `CCC(C(=O)N1CCN(c2cc(C)ccc2C)CC1)n1nc(C)n2c(cc3occc32)c1=O` (stereo not given), 43% (active). As for `CCOC(=O)C(=O)NCC(c1cccnc1)N1CCN(c2ccccc2)CC1` (stereo not given), the survival is 65% (active). For `Cc1ccc(NC(=O)C(C)n2nnc3sc4c(c3c2=O)CCCC4)cc1Cl` (stereo not given) the value was 82%; for `COc1ccc(NC(=O)c2cn(CC(C)C)c(=O)c3cc(OC)c(OC)cc23)cc1Cl`, 50%. `CC(=O)c1ccc(N2CCN(S(=O)(=O)c3ccc4c(c3)C(C)(C)C(=O)N4)CC2)cc1`: the survival is 64%. For `CC(=O)Nc1cc(OC(C)=O)c2nonc2c1OC(C)=O` the value was 29% (active). As to `Cc1cc2c(cc3c(SCC(=O)Nc4ccc(Cl)cc4F)nncn32)o1`, the survival is 36% (active).

With `Cc1c(NC(=O)c2cccc3c(Cl)cccc23)cccc1-c1nc2ccccc2o1`, the survival is 63%. Take `Cc1cccc(OCc2nnc(SCC(N)=O)o2)c1`: the survival was 91%. For `COc1ccc(CNC(=O)c2ccc(CSc3nc4ccncc4n3Cc3ccccc3F)cc2)cc1` the value was 62%.

Take `N#C/C(=C\c1ccc(-c2ccc(C(=O)O)cc2)o1)c1nc2ccccc2[nH]1`: the survival is 77%. For `CCOC(=O)c1ccc(N2C(=O)c3[nH]nc(-c4ccccc4)c3C2c2ccc(CC)cc2)cc1` (stereo not given) the value was 100%; for `Cc1c(CNC2CCCCC2)c(C(=O)O)c(C)n1Cc1ccccc1F`, 88%.

As to `COC(=O)c1cc2occc2n1CC(=O)Nc1cccc(SC)c1`, the survival is 102%. For `COC(=O)c1c(NC(=O)Cc2cccs2)sc2c1CCCC2` the value was 119%; for `Cc1ccc(-n2ncc(C(=O)N3CCN(C4CCCCC4)CC3)c2C2CCN(C(=O)OC(C)(C)C)CC2)cc1C`, 85%; for `Cc1noc(-c2ccc(-c3noc(-c4cccc(F)c4)n3)cc2)n1`, 76%. For the compound `Cc1cc(C)cc(NC(=O)c2ccc3c(c2)nnn3C2CCCC2)c1`, the survival is 128%. `COc1cc(OC)cc(C(=O)Nc2ccc(-c3nc4cc(C(C)C)ccc4o3)cc2)c1`: the survival was 45% (active).

Turning to `Cc1ccc(-c2ccc(C#N)c(=O)n2CC(=O)N2CCNC(=O)C2(C)C)cc1`, the survival is 88%. For `CCc1nc2ccccc2n1CCCCOc1ccc(Cl)cc1` the value was -3% (active).
